Assay results from paper PMC5540273 (PLoS ONE, 2017).

Legend:
Conditions in all cases: concentration: 1 μM, replicates: in singlicate; n = 1
[1] = tested on: ACVR1
[2] = tested on: ACVR2A
[3] = tested on: ACVR2B
[4] = tested on: ACVRL1
[5] = tested on: T1, ADCK3
T1 construct: gene CABC1

[6] = tested on: ADCK4
[7] = tested on: AKT1
[8] = tested on: AKT2
[9] = tested on: AKT3
[10] = tested on: ALK
[11] = tested on: T2, AMPK-alpha1
T2 construct: gene PRKAA1

[12] = tested on: T3, AMPK-alpha2
T3 construct: gene PRKAA2

[13] = tested on: ANKK1
[14] = tested on: T4, ARK5
T4 construct: gene NUAK1

[15] = tested on: T5, ASK1
T5 construct: gene MAP3K5

[16] = tested on: T6, ASK2
T6 construct: gene MAP3K6

[17] = tested on: AURKA
[18] = tested on: AURKB
[19] = tested on: AURKC
[20] = tested on: AXL
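Also: KINOMEscan kinase panel screen.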

Compound | %Inh [1] | %Inh [2] | %Inh [3] | %Inh [4] | %Inh [5] | %Inh [6] | %Inh [7] | %Inh [8] | %Inh [9] | %Inh [10] | %Inh [11] | %Inh [12] | %Inh [13] | %Inh [14] | %Inh [15] | %Inh [16] | %Inh [17] | %Inh [18] | %Inh [19] | %Inh [20]
COc1ccc(Nc2nccc(NCCNC(=O)Nc3cc(C)ccc3C)n2)cc1 [GSK1379899] | 2% | 2% | 6% | 0% | 0% | 0% | 0% | 0% | 0% | 1% | 0% | 0% | 0% | 0% | 0% | 0% | 0% | 14% | 36% | 4%
CNc1nc(-c2ccc3c(N)n[nH]c3c2)cc(N2C[C@@H](C(=O)NC3CCCCC3)OC[C@H]2C)n1 [GSK2375584] | 18% | 0% | 35% | 0% | 24% | 18% | 0% | 22% | 0% | 0% | 6% | 0% | 8% | 23% | 12% | 0% | 9% | 16% | 12% | 0%
CC(=O)c1c(C)c2cnc(Nc3ccn(C)n3)nc2n(C2CCCC2)c1=O | 16% | 0% | 0% | 0% | 0% | 0% | 3% | 23% | 0% | 6% | 20% | 0% | 0% | 0% | 0% | 0% | 4% | 0% | 0% | 0%
Nc1cccc(-c2ccc3c(N)n[nH]c3c2)n1 [GSK2192730] | 0% | 0% | 9% | 0% | 1% | 0% | 0% | 0% | 0% | 21% | 0% | 0% | 17% | 0% | 0% | 13% | 8% | 15% | 22% | 0%
Cc1ccc(NC(=O)Nc2ccccc2)cc1-c1ccc(C(=O)Nc2ccncc2)cc1 [GSK1398471] | 0% | 0% | 0% | 0% | 19% | 14% | 1% | 4% | 0% | 21% | 15% | 11% | 0% | 13% | 10% | 4% | 15% | 0% | 0% | 11%
CNC(=O)c1ccc(C)c(-n2c(C)cc(OCc3ccc(F)cc3F)c(Br)c2=O)c1 | 0% | 0% | 2% | 0% | 0% | 0% | 0% | 2% | 0% | 0% | 0% | 5% | 0% | 0% | 15% | 0% | 0% | 0% | 0% | 0%
COc1ccc(CSc2nnc(-c3ccc4nccn4c3)o2)cc1C(F)(F)F | 0% | 7% | 15% | 21% | 6% | 6% | 13% | 4% | 44% | 29% | 3% | 9% | 0% | 9% | 0% | 44% | 0% | 22% | 15% | 20%
c1ccc(-c2ccnc3[nH]ccc23)cc1 [SB-693578] | 0% | 0% | 0% | 0% | 6% | 40% | 0% | 6% | 0% | 33% | 0% | 0% | 0% | 20% | 2% | 19% | 17% | 41% | 0% | 0%
Fc1ccc(-c2nn3cccc(F)c3c2-c2ccncc2)cc1 [GW475620] | 11% | 0% | 47% | 22% | 12% | 9% | 0% | 14% | 29% | 16% | 42% | 19% | 0% | 16% | 8% | 0% | 0% | 45% | 46% | 3%
COc1ccc(-c2coc3ccc(-c4nnc(C)o4)cc23)cc1 | 0% | 5% | 0% | 27% | 9% | 0% | 8% | 0% | 2% | 0% | 0% | 3% | 0% | 0% | 0% | 10% | 0% | 18% | 0% | 0%
CNc1nc(-c2ccc3c(N)n[nH]c3c2)cc(N2C[C@@H](C(=O)Nc3ccccc3)CC[C@H]2C)n1 [GSK2298859] | 0% | 0% | 12% | 0% | 22% | 26% | 0% | 2% | 0% | 3% | 0% | 0% | 1% | 25% | 0% | 12% | 12% | 16% | 43% | 8%
COc1ccc(CSc2nnc(-c3ccc4c(c3)CCO4)o2)cc1 | 0% | 0% | 0% | 0% | 0% | 0% | 0% | 0% | 0% | 0% | 0% | 0% | 0% | 33% | 0% | 0% | 0% | 0% | 0% | 0%
Nc1ncnc2occ(-c3ccc4c(c3)CCN4C(=O)Cc3cc(F)ccc3F)c12 [GSK2645446] | 0% | 0% | 0% | 0% | 8% | 0% | 0% | 0% | 0% | 0% | 4% | 0% | 3% | 12% | 0% | 0% | 0% | 48% | 40% | 34%
COc1ccc2cc(-c3nc(-c4ccccc4C(C)C)[nH]c3-c3ccncc3)ccc2c1 [SB-660566] | 17% | 0% | 0% | 34% | 5% | 17% | 0% | 41% | 0% | 38% | 17% | 0% | 6% | 18% | 16% | 3% | 5% | 30% | 0% | 36%
Fc1ccc(-c2nc[nH]c2-c2ccncc2)cc1 [SB-217360] | 0% | 5% | 50% | 0% | 0% | 18% | 4% | 0% | 0% | 10% | 5% | 0% | 0% | 0% | 0% | 0% | 8% | 33% | 0% | 0%
Nc1nccc(-c2c(-c3ccc(F)cc3)ncn2C2CCN(Cc3ccccc3)CC2)n1 [SB-219980] | 7% | 0% | 0% | 9% | 0% | 55% | 15% | 0% | 0% | 16% | 0% | 3% | 59% | 15% | 0% | 0% | 21% | 22% | 0% | 9%
Cc1c(Cn2c(C)c(C)n3c(=O)cc(N4CCOCC4)nc23)cccc1C(F)(F)F [GSK2328680] | 0% | 0% | 0% | 0% | 2% | 14% | 0% | 0% | 0% | 3% | 0% | 2% | 0% | 0% | 2% | 0% | 0% | 0% | 0% | 0%
Cc1cnc(N)c(/C=C/c2cncc(C(=O)NCCc3ccc(Cl)cc3Cl)c2)c1.Cl [GSK190937] | 0% | 0% | 0% | 0% | 25% | 13% | 0% | 0% | 0% | 0% | 3% | 18% | 3% | 1% | 2% | 0% | 1% |  | 12% | 5%
COc1ccc(Nc2nccc(N3CCC(NC(=O)C(C)c4ccc(Cl)cc4)C3)n2)cc1 (centres unmarked) [GSK1379735] | 14% | 0% | 0% | 0% | 22% | 17% | 0% | 9% | 0% | 25% | 0% | 21% | 0% | 22% | 10% | 4% | 0% | 24% | 49% | 16%
COc1ccc(Nc2nccc(N3CCC(NC(=O)C(C)c4ccc(Cl)cc4)CC3)n2)cc1 (centres unmarked) [GSK1379812] | 8% | 0% | 0% | 0% | 25% | 18% | 0% | 0% | 3% | 18% | 35% | 11% | 3% | 20% | 0% | 0% | 23% | 4% | 42% | 0%
COc1ccc(CSc2nnc(-c3ccc4ncsc4c3)o2)cc1C(F)(F)F | 0% | 0% | 0% | 2% | 0% | 0% | 8% | 4% | 0% | 0% | 0% | 13% | 0% | 10% | 0% | 4% | 0% | 13% | 0% | 0%
